# Results as given in PubChem BioAssay AID489012 (National Center for Advancing Translational Sciences (NCATS), 2010).
# Records with an inconclusive call do not appear. The source made the active and inactive calls. Calls come from the whole dose curve; as a rule, active = well fitted activation curve with a large enough effect; inconclusive = small, poorly fitted or top-dose-only effect; inactive = no such curve, though single readings can be large or run the other way.
# Biological target: Relaxin receptor 1 (Homo sapiens) (UniProt Q9HBX9)
# Sequence (Q9HBX9 whole entry, looked up): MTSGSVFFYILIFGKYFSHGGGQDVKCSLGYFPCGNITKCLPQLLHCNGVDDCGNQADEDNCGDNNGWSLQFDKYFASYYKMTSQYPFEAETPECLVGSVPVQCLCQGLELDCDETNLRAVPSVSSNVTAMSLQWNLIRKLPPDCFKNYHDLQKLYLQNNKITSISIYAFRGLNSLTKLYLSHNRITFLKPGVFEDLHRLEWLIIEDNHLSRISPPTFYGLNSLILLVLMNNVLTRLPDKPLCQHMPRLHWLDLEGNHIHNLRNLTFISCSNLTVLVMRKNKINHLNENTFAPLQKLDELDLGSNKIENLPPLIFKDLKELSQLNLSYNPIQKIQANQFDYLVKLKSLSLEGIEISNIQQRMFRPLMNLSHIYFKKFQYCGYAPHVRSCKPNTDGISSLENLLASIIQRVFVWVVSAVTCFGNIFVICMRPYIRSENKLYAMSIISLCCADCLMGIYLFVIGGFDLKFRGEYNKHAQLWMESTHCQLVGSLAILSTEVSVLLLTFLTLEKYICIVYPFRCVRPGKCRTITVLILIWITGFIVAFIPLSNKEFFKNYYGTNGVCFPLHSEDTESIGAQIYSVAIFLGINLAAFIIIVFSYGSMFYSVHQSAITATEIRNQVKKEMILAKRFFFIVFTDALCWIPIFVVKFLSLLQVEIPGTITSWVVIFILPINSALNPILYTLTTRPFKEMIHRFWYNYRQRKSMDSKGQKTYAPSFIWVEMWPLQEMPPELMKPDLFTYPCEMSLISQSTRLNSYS
# Test: qHTS Assay for Agonists of the Relaxin Receptor RXFP1: RXFP1 Hit Validation; note: nearly all actives have a fitted effect of over 65% in size;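 for activation: cAMP rise lowers the TR-FRET signal in lysed cells with PDE4 inhibitor present; 0% = buffer-only basal and 100% = 29 nM porcine relaxin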
# Conditions: HEK293T-RXFP1 cAMP TR-FRET, 30 min; series mostly up to 115 µM; activation: at the top concentration
# Potency is the fitted concentration of half-maximal effect.
Compound,Potency,activation
CCc1ccc2n(-c3ccc(OC)cc3)c([S-])c(C(=O)Nc3cc(C)cc(C)c3)[n+]2c1,24.5 µM (active),–
O=C1CN(c2nc3ccccc3n3cnnc23)CC(=O)N1CCc1ccccc1,–,13.4% [at 45 µM] (inactive)
Cc1cc(NC(=O)CSc2ncnc3c2cnn3-c2cccc(Cl)c2)no1,–,15.1% [at 45 µM] (inactive)
c1ccc(COn2nnc3ccccc32)c(COn2nnc3ccccc32)c1,–,7.76% [at 45 µM] (inactive)
COc1ccccc1CNC(=O)CCCc1nnc2n(C)c(=O)c3sccc3n12,–,29.2% [at 45 µM] (inactive)
CC(C)n1cnc2c(N(C)c3cccc(Cl)c3)nc(N(CCO)CCO)nc21,–,-5.98% (inactive)
O=C(Nc1ccccc1C(=O)NCc1ccco1)c1ccccc1,–,16.5% [at 125 µM] (inactive)
O=C(Nc1ccccc1C(=O)NCc1ccc(Cl)cc1)c1ccco1,–,-6.16% [at 125 µM] (inactive)
CC1CCCCN1C(=O)c1ccccc1NC(=O)c1ccco1 (centres undefined),–,-6.44% [at 125 µM] (inactive)
Cc1cccn2c(=O)c3cc(C(=O)NC4CCCC4)c(=N)n(CCCN4CCOCC4)c3nc12,–,22.6% (inactive)
CCOC(=O)c1sc(NC(=O)CCc2ccc(OC)cc2)nc1C,15.4 µM (active),–
O=C(O)c1ccc(N=C2NC(=O)C(CO)(CO)S2)cc1,–,4.45% [at 45 µM] (inactive)
Cc1c(C(=O)NNc2cc(=O)n(C)c(=O)n2C)cccc1[N+](=O)[O-],–,25.3% [at 45 µM] (inactive)
CCNc1nc(NCC)nc(N(C)/N=C/c2ccco2)n1,–,7.3% (inactive)
N#C/C(=C/c1ccc(OCc2ccccc2)cc1)C(=O)NC1CCCCC1,–,12.2% [at 45 µM] (inactive)
O=S(=O)(c1cccc(-c2cn3cccnc3n2)c1)N1CCOCC1,27.5 µM (active),–
Cc1c(CCOC(=O)c2cc([N+](=O)[O-])ccc2Cl)sc[n+]1CCCCS(=O)(=O)[O-],–,7.88% (inactive)

Compound,Potency,activation
Cc1cc(C)c(C(=O)CSc2n[nH]c(=O)n2C2CC2)cc1C,–,-3.14% (inactive)
O=C(Nc1ccccc1C(=O)NCCc1ccccc1)c1ccco1,–,-11.1% [at 125 µM] (inactive)
O=C(OCc1nc2ccsc2c(=O)[nH]1)c1cccc(S(=O)(=O)N2CCOCC2)c1,34.6 µM (active),–
CCN(CC)CCCCCC(=O)Nc1ccccc1C(=O)Nc1ccccc1,–,-3.6% [at 125 µM] (inactive)
COc1cccc(CNC(=O)c2ccc(CS(=O)Cc3ccc(C)cc3)o2)c1 (centres undefined),–,3.96% [at 45 µM] (inactive)
O=C(Nc1ccccc1C(=O)N1CCCCC1)c1ccco1,–,3.58% [at 125 µM] (inactive)
CCOC(=O)CSc1nc(=O)n2cc(C)ccc2n1,–,20.1% (inactive)
CC[n+]1ccc(/C=C/c2ccc(N(C)C)cc2)c2ccccc21,–,-21.8% (inactive)
Cc1cc(C)nc(NS(=O)(=O)c2ccc(NC(=O)c3nn(-c4ccccc4)ccc3=O)cc2)n1,24.5 µM (active),–
S=c1nc[nH]c2c1[nH]c1ccccc12,6.9 µM (active),–
Cc1noc(NS(=O)(=O)c2ccc(N3Cc4ccccc4C3=O)cc2)c1C,11.9 µM (active),–
O=C(CCc1nnc2ccc(NCCCN3CCCC3=O)nn12)NCc1ccccc1Cl,–,2.42% (inactive)
C=C[C@@]1(C)CC(=O)[C@]2(O)[C@@]3(C)[C@@H](O)CCC(C)(C)[C@@H]3[C@H](O)[C@H](OC(C)=O)[C@@]2(C)O1,0.0388 µM (active),–
CCn1c(=O)c2cc(C(=O)Nc3cccc(C(C)=O)c3)sc2c2ccccc21,–,7.81% (inactive)
O=C(Nc1cccc(C(F)(F)F)c1)c1ccccc1NC(=O)C1CCCCC1,11.9 µM (active),–
O=C(Nc1ccccc1C(=O)Nc1ccc(F)cc1)c1ccco1,–,-0.753% [at 125 µM] (inactive)
COc1ccccc1NC(=O)c1sc2nc3n(c(=O)c2c1C)CCC3,–,7.23% [at 45 µM] (inactive)
